# Screens from PubChem BioAssay.
# This is one part of a sample in which hits are shown more often than they occur.
# GluA2 TARP mod: modulates AMPAR-stargazin complexes. HEK293 GluA2+stargazin, membrane potential dye (FDSS), glutamate EC50; hits were called plate by plate, in both directions. O88602+P19491. calls only at 30 µM. hit rate 3.5% among 40,000;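 active means any of four per-well response measures lying three or more SD from its plate-wide compound average, in either direction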
# GIRK2 act: Activators of human GIRK2-containing channels | HEK293 GIRK2/NPY4 cells, thallium flux fluorescence | activation (% efficacy), % for hits at 37.5 µM | 34,000 tested, under 10 active;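 active means primary screen hit, no activity in plain HEK293 cells, and in GIRK2-only cells above 5% efficacy rising with concentration; inactive means the rest, including fluorescent compounds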;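 further: efficacy is normalized control-subtracted fluorescence 15 s after thallium addition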
# Target sequence (P48051 whole entry, looked up): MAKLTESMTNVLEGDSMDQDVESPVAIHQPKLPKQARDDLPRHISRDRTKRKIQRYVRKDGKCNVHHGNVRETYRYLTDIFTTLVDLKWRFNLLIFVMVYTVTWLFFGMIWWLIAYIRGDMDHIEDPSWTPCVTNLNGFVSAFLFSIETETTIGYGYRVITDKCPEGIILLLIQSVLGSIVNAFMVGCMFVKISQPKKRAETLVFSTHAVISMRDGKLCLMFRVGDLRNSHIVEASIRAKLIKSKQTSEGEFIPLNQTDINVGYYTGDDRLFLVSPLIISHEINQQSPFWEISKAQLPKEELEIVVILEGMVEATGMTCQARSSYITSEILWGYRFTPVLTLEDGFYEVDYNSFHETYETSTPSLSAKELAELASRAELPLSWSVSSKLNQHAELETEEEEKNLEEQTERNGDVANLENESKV
# The depositor's hits bear a star; i = inactive; · = not tested or not shown; + = active, no number; ! = a repeat was not active.
SMILES,GluA2 TARP mod,GIRK2 act
Cc1ccc(S(=O)(=O)N(C)CC(=O)NCc2ccccc2)cc1,i,i
O=C(NCc1ccccc1Cl)C(=O)NCC1CCN(C(=O)COc2ccccc2)CC1,i,i
Cc1cc(C)c(S(=O)(=O)NC(C)C)cc1N(C)S(=O)(=O)c1ccccc1,+,·
COc1cccc(C(CNC(=O)c2cccc3ccccc23)N2CCOCC2)c1 (stereo not drawn),+,·
NC(=O)c1oc2ccccc2c1NC(=O)C(=O)NCc1ccc2c(c1)OCO2,i,i
O=C(c1ccco1)N1CCN(C(=O)c2cc3cc(Br)ccc3oc2=O)CC1,i,·
Cc1cc(C)c(NC(=O)Cn2c(=O)n(C3CC3)c(=O)c3nscc32)c(C)c1,i,i
N#Cc1nc(-c2ccc(S(=O)(=O)N3CCCCCC3)cc2)oc1NCCN1CCOCC1,i,i
O=C(NC(c1ccccc1)c1ccccc1)c1ccc(S(=O)(=O)NCc2ccco2)o1,+,i
CN1CCN(CC(O)COCCOc2ccc(Br)cc2)CC1 (stereo not drawn),i,i
O=c1nc(SCc2cccc([N+](=O)[O-])c2)c2c(n1CC1CCCO1)CCC2 (stereo not drawn),i,i
O=C(Cc1ccc([N+](=O)[O-])cc1)N/N=C\c1ccncc1,·,i
Cc1ccc(NS(=O)(=O)c2ccc(NC(=S)NC(=O)/C=C/c3ccco3)cc2)c(C)c1,i,i
COc1ccc(NC(=O)Cn2c(=O)n(C(C)C)c(=O)c3nscc32)cc1Cl,i,i
CCSc1nnc(NC(=O)C2CN(c3nc4c(C(F)(F)F)cccc4s3)C2)s1,i,i
CN(C)c1ccc(C(=O)Nc2nnc(-c3cccs3)o2)cc1,+,·
COc1ccc(C(CNC(=O)c2cccc([N+](=O)[O-])c2C)N2CCOCC2)cc1 (stereo not drawn),+,·
CCc1ccc(S(=O)(=O)Nc2ccc3c(c2)N(C(=O)C2CC2)CC3)s1,+,i
COc1ccc(-c2nnc3ccc(OCCNC(=O)Nc4ccc(F)cc4)nn23)cc1,+,i
COc1ccc2nc(-c3cccc(NC(=O)Nc4ccccc4OC)c3)cn2n1,i,i
CCOCCSc1ccnc2c1c(=O)n(C)c(=O)n2C,+,·
CC(C)(C)c1ccc(NC(=O)NCCn2nc(-c3cccnc3)ccc2=O)cc1,·,i
Cn1c(=O)c2c(SCC(=O)N3CCCCCC3)ccnc2n(C)c1=O,i,·
COc1ccc(N(Cc2cccc(Cl)c2)S(=O)(=O)c2ccc3nncn3c2)cc1,i,i
COCC(=O)Nc1ccc(-c2cn3nc(OC)ccc3n2)cc1,·,i
SMILES,GluA2 TARP mod,GIRK2 act
COc1ccc(S(=O)(=O)Nc2nc(CCC(=O)NC(C)C)cs2)cc1,i,i
O=C(C1CC1)N1CCc2ccc(NS(=O)(=O)c3ccc(Cl)cc3)cc21,i,i
COc1ccc(-c2ccc(OCCNS(=O)(=O)c3cc(C)c(OC)cc3C)nn2)cc1,i,i
Cn1cc(NC(=O)Nc2cccc3ccccc23)c2ccccc21,i,·
Cc1cc(C)c(S(=O)(=O)NCC2CCN(C3CCCC3)CC2)cc1C,i,i
CSc1ccccc1C(=O)NCC1CCN(C(=O)c2ccccc2F)CC1,i,i
Cc1ccc(S(=O)(=O)Nc2nc(CCC(=O)Nc3cccc(F)c3)cs2)cc1,i,i
CCOc1cccc2sc(N(Cc3ccccn3)C(=O)c3nn(C)cc3C)nc12,+,i
Cn1cnnc1SCCNC(=O)Cn1c(-c2cnccn2)nc2ccccc21,i,i
O=S(=O)(NC1CCCC1)c1cccc2cnccc12,+,i
COc1ccc(-n2nnc3c(N4CCN(C(=O)c5cccs5)CC4)ncnc32)cc1,i,·
CCOC(=O)N1CCc2c(sc(NC(=O)c3cccc(C)c3)c2-c2nc3ccccc3s2)C1,i,·
COCCn1c(SCC(=O)c2c(C)[nH]c3ccccc23)nc2cc(C(=O)NC(C)C)ccc2c1=O,+,·
Cc1cccc(NC(=O)c2cc3c(=O)n(C)c(=O)n(C)c3s2)c1C,i,i
CCCCOc1ccc(NC(=O)Nc2ccc3c(c2)N(C(=O)COC)CCC3)cc1,·,i
NC(=O)C1CCN(C(=O)Cc2cc(-c3ccc(F)cc3)on2)CC1,i,i
COc1ccc(-c2noc(C3CCN(S(=O)(=O)c4ccc(C)cc4)CC3)n2)cc1,+,i
CCOC(=O)N1CCc2c(sc(NC(=O)c3ccnn3CC)c2C(=O)OC)C1,+,i
Cc1ccccc1NC(=O)NC1CCS(=O)(=O)C1 (stereo not drawn),i,i
COc1cccc2cc(C(=O)Nc3nnc(-c4cc(C)n(C)n4)o3)oc12,+,i
COc1ccc(C(=O)NCC(c2cccc(OC)c2)N2CCOCC2)cc1 (stereo not drawn),i,i
Nc1nc(SCC(=O)Nc2ccccc2Cl)ncc1S(=O)(=O)c1ccc(Cl)s1,i,i
CCc1ccc(NC(=O)CCCOc2ccc(OC)cc2)cc1,i,i
COc1ccc(Cl)cc1S(=O)(=O)Nc1cc(Cl)ccc1O,i,i
Cc1cccc(-c2nc3c(c(SCC(=O)N(C)C)n2)CCCC3)c1,i,i
SMILES,GluA2 TARP mod,GIRK2 act
CC(C)c1cccc(C(C)C)c1NC(=O)c1ccc(O)cc1,i,·
O=C(NCc1ccco1)C1COCC(=O)N1Cc1ccccc1 (stereo not drawn),i,i
O=C(Nc1ccc(-c2ccc(N3CCCC3)nn2)cc1)Nc1ccccc1F,i,i
O=C(CN1C(=O)c2ccccc2S1(=O)=O)NC1CCCCCC1,i,i
COc1ccc(Cl)cc1S(=O)(=O)NCCOc1ccc(-c2ccccc2)nn1,i,i
COc1ccc(NC(=O)C(=O)NCCCN2CCOCC2)c(OC)c1,i,i
O=C(CSc1nc(=O)n(CCO)c2c1CCCC2)N1CCc2ccccc21,i,i
COc1ccc2sc(N(CCN3CCOCC3)C(=O)c3cccc(F)c3)nc2c1,i,i
CCn1nc(C(=O)Nc2nnc(-c3ccc(OC)cc3)o2)cc1C,·,i
Cc1onc(-c2ccccc2Cl)c1C(=O)N1CCC(c2ccsc2)CC1,+,i
COc1ccc(C)c2sc(NC(=O)c3cc(C)no3)nc12,+,i
Cc1ccnc(C(=O)Nc2ccncc2)n1,+,i
COc1ccccc1C1(C(=O)N2CCC(c3cccs3)CC2)CCOCC1,+,i
COc1cc(C)c(S(=O)(=O)NCCOc2ccc(-c3ccc(F)cc3)nn2)cc1C,+,i
COCCn1nc(-c2ccc(Cl)cc2)ccc1=O,i,i
O=S(=O)(NCC1CCN(C2CCCC2)CC1)c1ccc2c(c1)CCCC2,+,i
O=C(CSc1nc(=O)n(CC2CCCO2)c2c1CCCC2)Nc1ccc(F)cc1F (stereo not drawn),+,i
Cc1ccc(-n2c(-c3ccccc3)cn3c4c(=O)n(CCN5CCOCC5)c(=O)n(C)c4nc23)cc1,i,·
